Here are results for 26 compounds from PubChem BioAssay (Tox21).

The nature of test [1]: qHTS assay to identify small molecule agonists of the peroxisome proliferator-activated receptor delta (PPARd) signaling pathway - cell viability counter screen (AID 743211). Further: nearly all actives have a fitted effect of over 55% in size. Further: potency means the concentration at half of the fitted maximal effect. Particulars: PPARd-bla HEK293H viability, CellTiter-Glo luminescence, 17 h; series mostly up to 62.6 µM. In outline: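 PPARd-bla HEK293H cells (3000/well) were pre-incubated 5 h at 37 C, then exposed to compound for 17 h at 37 C. After 2 h with LiveBLAzer substrate, CellTiter-Glo was added to the same wells; luminescence read after 30 min at room temperature.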

The target in test [2] is Peroxisome proliferator-activated receptor delta (Homo sapiens) (UniProt Q03181). The experiment in a line: qHTS assay to identify small molecule agonists of the peroxisome proliferator-activated receptor delta (PPARd) signaling pathway (AID 743212; calls by dose curve). Particulars: HEK293H PPARd-UAS-bla, beta-lactamase FRET ratio, 17 h; series mostly up to 62.6 µM. In outline:
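Cells expressing a UAS-driven beta-lactamase reporter (PPARd-bla HEK293H) were given test compounds after a 5 h settle and kept at 37 C. Reporter activity was then measured as FRET fluorescence using LiveBLAzer B/G substrate.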

Test [3] can be described thus: qHTS assay to identify small molecule antagonists of the peroxisome proliferator-activated receptor delta (PPARd) signaling pathway - cell viability counter screen (AID 743213). Further: nearly all actives have a fitted effect of over 50% in size. Further: potency means the concentration at half of the fitted maximal effect. The conditions noted are these: PPARd-bla HEK293H viability, CellTiter-Glo luminescence, 17 h; series mostly up to 62 µM. In outline: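 Viability counter-screen, qHTS format: PPARd-bla HEK293H, L165041 300 nM final, 17 h compound exposure at 37 C, CellTiter-Glo luminescence after 30 min RT.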

For test [4], the target named is Peroxisome proliferator-activated receptor delta (Homo sapiens) (UniProt Q03181). The experiment in a line: qHTS assay to identify small molecule antagonists of the peroxisome proliferator-activated receptor delta (PPARd) signaling pathway (AID 743215; active means well fitted inhibition curve with a large enough effect in the signal ratio in the repeat runs, not every such curve was filed as active; the % refers to the signal ratio;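 further: cells stimulated with agonist L165041 at 300 nM final during compound exposure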; further: potency means the concentration at half of the fitted maximal effect). The conditions noted are these: HEK293H PPARd-UAS-bla, beta-lactamase FRET ratio, antagonist, 17 h; series mostly up to 62 µM. The method in brief: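 Here, a reporter line (HEK293H, beta-lactamase under a UAS) measures PPARd signaling. Compounds are tested against agonist L165041 at 300 nM final concentration over 17 h at 37 C, with fluorescence read after substrate.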
Sequence of Peroxisome proliferator-activated receptor delta (Homo sapiens) (Q03181 whole entry, looked up): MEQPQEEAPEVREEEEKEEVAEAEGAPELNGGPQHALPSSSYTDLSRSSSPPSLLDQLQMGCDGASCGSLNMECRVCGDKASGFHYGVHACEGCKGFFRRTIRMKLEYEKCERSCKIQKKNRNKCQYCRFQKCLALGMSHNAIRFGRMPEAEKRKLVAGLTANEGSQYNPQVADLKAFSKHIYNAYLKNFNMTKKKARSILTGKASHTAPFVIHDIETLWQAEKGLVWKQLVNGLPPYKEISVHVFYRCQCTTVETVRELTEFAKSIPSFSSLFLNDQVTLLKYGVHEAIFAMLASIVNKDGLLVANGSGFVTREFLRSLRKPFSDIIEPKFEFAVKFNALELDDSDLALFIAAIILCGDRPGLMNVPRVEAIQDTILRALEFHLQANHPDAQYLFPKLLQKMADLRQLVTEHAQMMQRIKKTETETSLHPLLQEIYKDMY

Test [5] concerns the target Bile acid receptor (Homo sapiens) (UniProt Q96RI1). Briefly: qHTS assay to identify small molecule antagonists of the farnesoid-X-receptor (FXR) signaling pathway (AID 743217; active means well fitted inhibition curve with a large enough effect in the signal ratio in the repeat runs, not every such curve was filed as active; the % refers to the signal ratio). Particulars: HEK293T FXR-UAS-bla, beta-lactamase ratio, CDCA-stimulated, 16 h; series mostly up to 62.6 µM. In outline:
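Test compounds are pin-transferred onto FXR-bla HEK 293T cells, then chenodeoxycholic acid is added at 50 uM final. After 16 h at 37 °C, LiveBLAzer B/G substrate is applied for 2 h at room temperature and fluorescence read.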

A short description of test [6]: qHTS assay to identify small molecule agonists of the farnesoid-X-receptor (FXR) signaling pathway - cell viability counter screen (AID 743218). Further: nearly all actives have a fitted effect of over 45% in size. Further: potency means the concentration at half of the fitted maximal effect. The conditions noted are these: FXR-bla HEK293T viability, CellTiter-Glo luminescence, 16 h; series mostly up to 62.6 µM. In outline: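 Quantitative HTS counter screen measuring ATP-based viability via CellTiter-Glo luminescence in HEK 293T cells carrying a UAS-driven beta-lactamase reporter, after 16 h compound exposure at 37 C.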

Test [7] is described as follows: qHTS assay to identify small molecule antagonists of the farnesoid-X-receptor (FXR) signaling pathway - cell viability counter screen (AID 743221; active means well fitted cell-killing curve with a large enough effect in the repeat runs, not every such curve was filed as active; further: nearly all actives have a fitted effect of over 50% in size; further: potency means the concentration at half of the fitted maximal effect). The conditions noted are these: FXR-bla HEK293T viability, CellTiter-Glo luminescence, 16 h; series mostly up to 62.6 µM. The method in brief:
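GeneBLAzer FXR-UAS-bla HEK 293T cells, compound plus chenodeoxycholic acid (50 uM final), 16 h at 37 C. CellTiter-Glo added to the same wells after the beta-lactamase read; luminescence read after 30 min at room temperature as viability.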

The target in test [8] is Vitamin D3 receptor (Homo sapiens) (UniProt P11473). The experiment in a line: qHTS assay to identify small molecule agonists of the vitamin D receptor (VDR) signaling pathway (AID 743222; calls by dose curve). The conditions noted are these: HEK293T VDR-UAS-bla, beta-lactamase FRET ratio, 16 h; series mostly up to 63.5 µM. The method in brief: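 Tox21 cell reporter format: VDR-bla line, 16 h compound exposure in 5% CO2 at 37C, then fluorescence intensity after 2 h with LiveBLAzer B/G FRET substrate.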
Sequence of Vitamin D3 receptor (Homo sapiens) (P11473 whole entry, looked up): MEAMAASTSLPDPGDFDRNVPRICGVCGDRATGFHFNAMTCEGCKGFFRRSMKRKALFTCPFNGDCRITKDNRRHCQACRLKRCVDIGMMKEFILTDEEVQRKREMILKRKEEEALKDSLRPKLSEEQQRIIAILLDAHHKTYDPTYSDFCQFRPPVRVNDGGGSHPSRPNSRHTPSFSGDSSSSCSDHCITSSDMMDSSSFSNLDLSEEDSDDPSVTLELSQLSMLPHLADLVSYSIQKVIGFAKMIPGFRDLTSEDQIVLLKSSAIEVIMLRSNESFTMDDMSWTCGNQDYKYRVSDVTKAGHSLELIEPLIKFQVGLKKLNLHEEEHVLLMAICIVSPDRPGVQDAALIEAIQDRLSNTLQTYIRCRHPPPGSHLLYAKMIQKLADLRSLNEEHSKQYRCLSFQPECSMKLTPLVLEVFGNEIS

The target in test [9] is Bile acid receptor (Homo sapiens) (UniProt Q96RI1). Briefly: qHTS assay to identify small molecule agonists of the farnesoid-X-receptor (FXR) signaling pathway (AID 743220; active means well fitted activation curve with a large enough effect in the signal ratio in the repeat runs, not every such curve was filed as active; the % refers to the signal ratio). The conditions noted are these: HEK293T FXR-UAS-bla, beta-lactamase FRET ratio, 16 h; series mostly up to 62.6 µM. The method in brief:
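FXR-UAS-bla HEK 293T cells carrying a UAS-driven beta-lactamase reporter were plated for 5 h at 37C/5% CO2, then exposed to DMSO-dissolved Tox21 10K compounds for 16 h at 37C. A LiveBLAzer B/G FRET substrate was loaded for 2 h at room temperature before fluorescence reading.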

The target of test [10] is Vitamin D3 receptor (Homo sapiens) (UniProt P11473). Briefly: qHTS assay to identify small molecule antagonists of the vitamin D receptor (VDR) signaling pathway (AID 743223; active means well fitted inhibition curve with a large enough effect in the signal ratio in the repeat runs, not every such curve was filed as active; the % refers to the signal ratio). Particulars: VDR-UAS-bla HEK293T, beta-lactamase FRET ratio, 16 h; series mostly up to 61 µM. In outline: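 VDR-bla cells were treated with compound plus 3 nM final 1alpha,25-dihydroxyvitamin D3 for 16 h at 37C. Beta-lactamase reporter read by B/G FRET substrate fluorescence after 2 h at room temperature. qHTS format.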

Several values for one entry are separate records, joined by “and”; a condition that tells them apart may be missing. Identical values can stand only once. Results filed as inconclusive are left out. Activity calls are given as the source filed them. Unless noted, the call rests on the fitted dose curve; in most records, active means well fitted curve in the direction sought with a large enough effect in the repeat runs; inconclusive means weak or mixed curves; inactive means no such curve, though single readings can be large; an effect the other way counts as inactive or inconclusive.

Sequence of Bile acid receptor (Homo sapiens) (Q96RI1 whole entry, looked up): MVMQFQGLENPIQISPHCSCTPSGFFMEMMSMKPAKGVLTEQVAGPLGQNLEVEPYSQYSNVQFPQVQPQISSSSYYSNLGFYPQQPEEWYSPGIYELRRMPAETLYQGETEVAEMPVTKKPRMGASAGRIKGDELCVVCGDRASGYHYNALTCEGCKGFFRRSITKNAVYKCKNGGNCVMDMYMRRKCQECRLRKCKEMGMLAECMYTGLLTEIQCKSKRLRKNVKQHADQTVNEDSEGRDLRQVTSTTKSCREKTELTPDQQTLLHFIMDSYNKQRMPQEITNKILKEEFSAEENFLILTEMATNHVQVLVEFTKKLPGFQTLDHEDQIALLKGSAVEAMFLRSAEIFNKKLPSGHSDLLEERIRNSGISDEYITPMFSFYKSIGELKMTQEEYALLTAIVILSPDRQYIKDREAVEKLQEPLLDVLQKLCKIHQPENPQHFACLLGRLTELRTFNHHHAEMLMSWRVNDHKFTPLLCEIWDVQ

For the compound `CCCN(CCC)CCc1c[nH]c2ccccc12`, the Potency entry in test [1], in [2], in test [3], in test [4], in [5] and in test [6] was “inactive” throughout. Besides, the Potency entry in test [7] and in test [8] was “inactive” throughout.
Turning to `Clc1ccc(C(c2ccc(Cl)cc2)C(Cl)(Cl)Cl)cc1`, in test [1], the Potency is 49.3 µM (active) and 38.9 µM (active). Also, the Potency result in test [2], in [3], in [6], in test [7] and in test [8] was “inactive” throughout. Moreover, the outcome in [9] was inactive.
Take `Clc1ccc(C(Cl)(Cl)Cl)c(Cl)c1`: the Potency entry in test [1], in [2], in [3], in test [6], in test [7] and in test [8] was “inactive” in each case.
`Clc1ccc(CO/N=C(\Cn2ccnc2)c2ccc(Cl)cc2Cl)c(Cl)c1`: the Potency entry in [1], in [2], in test [3], in test [4], in [7] and in test [8] was “inactive” in each case.
With `CCc1nn(C)c(C(=O)NCc2ccc(C(C)(C)C)cc2)c1Cl`, the Potency in test [1] was 38.9 µM (active); in test [3] it was 43.6 µM (active); in test [6], 49 µM (active). Besides, the Potency result in [2] and in [8] was “inactive” each time. Moreover, the outcome in test [9] was inactive.
Turning to `Fc1cccc(Cl)c1CCl`, the Potency entry in [1], in [2], in [3], in test [5], in test [6] and in [7] was “inactive” throughout. In addition, the outcome in test [9] was inactive.
`CC(C)OS(C)(=O)=O`: the Potency entry in test [1], in test [2], in [3], in test [5], in [6] and in test [7] was “inactive” throughout. Further, in [8], the Potency result was “inactive”. The outcome in test [9] was inactive.
Take `ClC1=C(Cl)C2(Cl)C3C(Cl)C=CC3C1(Cl)C2(Cl)Cl` (stereo unspecified): the Potency in test [1] is 38.9 µM (active). In addition, the Potency entry in test [2], in [3], in test [4] and in [7] was “inactive” throughout.
Take `Oc1ccc(C2(c3ccc(O)cc3)CCCCC2)cc1`: the Potency was 41.3 µM (active) in [1], 46.4 µM (active) in test [3], 46.4 µM (active) in test [4] and 23.2 µM (active) in test [6]. The Potency entry in test [2] is “inactive”. The outcome in [9] was inactive.
As to `BrCBr`, the Potency entry in [1], in test [2], in test [3], in [6], in test [7] and in test [8] was “inactive” throughout.
Regarding `CC(C)OC(=S)S`, the Potency entry in [1], in test [2], in [3], in test [5], in [6] and in test [7] was “inactive” throughout.
In the case of `O=C(CCCN1CCC2(CC1)C(=O)NCN2c1ccccc1)c1ccc(F)cc1`, the Potency entry in test [1], in test [2], in test [3], in [5], in [7] and in [8] was “inactive” in each case. Moreover, the result in test [9] was inactive.
In the case of `CCOC(=O)OC1=C(c2cc(C)ccc2C)C(=O)NC12CCC(OC)CC2` (stereo unspecified), the Potency result in test [1], in test [2], in test [3], in test [5], in [6] and in test [7] was “inactive” each time. Also, the Potency result in [8] is “inactive”. Also, the outcome in [9] was inactive.
`Cc1ccc(OP(=O)(Oc2ccccc2)Oc2ccccc2)cc1`: the Potency entry in test [1], in test [2], in test [3], in [4], in [6] and in test [7] was “inactive” each time. The Potency entry in [8] is “inactive”. Further, in [9], the outcome was inactive.
For the compound `Cc1cc(C)c(C2=C(OC(=O)CC(C)(C)C)C3(CCCC3)OC2=O)c(C)c1`, the Potency result in test [1], in test [2], in test [3], in [5], in [6] and in test [7] was “inactive” each time. Further, in test [9], the result was inactive.
Turning to `C1CCC2CCCCC2C1` (stereo unspecified), the Potency entry in test [1], in [2], in test [3], in [5], in test [6] and in [7] was “inactive” in each case. In test [8], the Potency result is “inactive”. Besides, the result in [9] was inactive.
As for `CC(C)OC(=O)C(O)(c1ccc(Cl)cc1)c1ccc(Cl)cc1`, the Potency entry in test [1], in test [2], in [3], in test [5], in test [6] and in test [7] was “inactive” throughout. In addition, the Potency result in [8] is “inactive”. Besides, in [9], the result was inactive.
Take `CC(C)(C)OO`: the Potency result in test [1], in test [2], in test [3], in test [4], in [6] and in test [7] was “inactive” throughout. In addition, the Potency entry in test [8] was “inactive”.
As for `c1ccc(Nc2ccc3ccccc3c2)cc1`, the Potency entry in [1], in [2], in test [3], in test [4], in [5] and in [6] was “inactive” in each case. Besides, in test [7], the Potency entry is “inactive”. In addition, in test [9], the result was inactive.
Turning to `O=[N+]([O-])c1ccc(Oc2ccc(C(F)(F)F)cc2[N+](=O)[O-])cc1`, the Potency entry in test [1], in test [2], in [3], in [5], in [7] and in [8] was “inactive” each time. Moreover, the result in test [9] was inactive.
Take `CN(C)c1ccc(N=Nc2ccccc2)cc1`: the Potency result in test [1], in [2], in test [3], in test [4], in test [5] and in test [6] was “inactive” in each case. Moreover, the Potency result in test [7] was “inactive”. Further, the result in test [9] was inactive.
As to `CCC(C)(C)C(=O)OC1=C(c2ccc(Cl)cc2Cl)C(=O)OC12CCCCC2`, the Potency result in [1], in test [2], in test [3], in test [4], in [6] and in [7] was “inactive” each time. Also, the Potency result in test [8] was “inactive”. Further, the outcome in test [9] was inactive.
As for `ClC(Cl)=C(c1ccc(Cl)cc1)c1ccc(Cl)cc1`, the Potency in [1] is 24.5 µM (active); in test [6] it was 38.9 µM (active). Further, the Potency result in [2], in [3], in [4], in test [7], in [8] and in test [10] was “inactive” in each case. In [9], the result was inactive.
`CCCCCCCCCBr`: the Potency entry in test [1], in test [2], in test [3], in [6], in test [7] and in [8] was “inactive” in each case.
On to `FC(F)(F)c1cccc(C2=CCN(CCc3ccc4ccccc4c3)CC2)c1`, for which the Potency entry in test [1], in test [2], in [3], in [5], in test [6] and in test [7] was “inactive” in each case. In test [8], the Potency entry was “inactive”. In addition, the result in test [9] was inactive.
As to `C[C@H]1CC[C@@H]2[C@@H](C)[C@H]3[C@H](C[C@H]4[C@@H]5CC=C6CC(O[C@@H]7O[C@H](CO)[C@H](O)[C@H](O[C@@H]8O[C@H](CO)[C@@H](O)[C@H](O)[C@H]8O)[C@H]7O[C@H]7O[C@@H](C)[C@H](O)[C@@H](O)[C@H]7O)CC[C@]6(C)[C@H]5CC[C@]34C)N2C1` (stereo partly specified), the Potency in test [1] is 1.43 µM (active); in [3] it was 25.3 µM (active); in [6] it was 8.02 µM (active); in test [7], 14.3 µM (active). The Potency entry in test [2], in test [4], in test [8] and in [10] was “inactive” each time.
